{
  "source": "PubChem BioAssay AID1159580",
  "about": "(chemical genetic matrix, 2015)",
  "assay": "chemical genetic growth profiling, strain panel (AID 1159580);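 further: tested at 20 µM; growth read once vehicle control cultures reached saturation at 30 °C; 1 = growth at the plate median or of vehicle wells; lower values mean less growth of the strain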",
  "details": "S. cerevisiae deletion strains, growth OD",
  "note": "The whole screen tested about 5,500 compounds, of which about 2,000 (36%) were called active. Not shown: some 18% with an inconclusive outcome. This is one part of the list. A number with no mark means an inactive call. No stated cut-off is given here; in the data, active means normalized growth mostly below about 0.91 (no sharp cut-off); inconclusive means no clear call, values can overlap the other calls; inactive means mostly above about 0.92.",
  "data": [
    {"smiles": "C1CCN2CC3CC(CN4CCCCC34)C2C1", "note": "(centres undefined)", "values": [
      {"measurement": "normalized growth", "setting": "locus YAL013W, strain DEP1, active compounds read low", "result": 1.01},
      {"measurement": "normalized growth", "setting": "locus YAL021C, strain ccr4, active compounds read low", "result": 1},
      {"measurement": "normalized growth", "setting": "locus YAL026C, strain drs2, active compounds read low", "result": 1.03},
      {"measurement": "normalized growth", "setting": "locus YAL030W, strain snc1, active compounds read low", "result": 1.01},
      {"measurement": "normalized growth", "setting": "locus YBL061C, strain skt5, active compounds read low", "result": 1.02},
      {"measurement": "normalized growth", "setting": "locus YBR009C, strain hhf1, active compounds read low", "result": 1.02},
      {"measurement": "normalized growth", "setting": "locus YBR021W, strain FUR4, active compounds read low", "result": 1},
      {"measurement": "normalized growth", "setting": "locus YBR023C, strain chs3, active compounds read low", "result": 1.02},
      {"measurement": "normalized growth", "setting": "locus YBR171W, strain sec66, active compounds read low", "result": 1.03},
      {"measurement": "normalized growth", "setting": "locus YBR229C, strain ROT2, active compounds read low", "result": 1.01},
      {"measurement": "normalized growth", "setting": "locus YBR231C, strain swc5, active compounds read low", "result": 1.01},
      {"measurement": "normalized growth", "setting": "locus YBR279W, strain paf1, active compounds read low", "result": 1.02},
      {"measurement": "normalized growth", "setting": "locus YCL011C, strain gbp2, active compounds read low", "result": 1.02},
      {"measurement": "normalized growth", "setting": "locus YCL016C, strain dcc1, active compounds read low", "result": 1.02},
      {"measurement": "normalized growth", "setting": "locus YCL029C, strain bik1, active compounds read low", "result": 1.01},
      {"measurement": "normalized growth", "setting": "locus YCL061C, strain MRC1, active compounds read low", "result": 1.02},
      {"measurement": "normalized growth", "setting": "locus YCL069W, strain vba3, active compounds read low", "result": 1.03},
      {"measurement": "normalized growth", "setting": "locus YCR088W, strain abp1, active compounds read low", "result": 1.03},
      {"measurement": "normalized growth", "setting": "locus YDL005C, strain med2, active compounds read low", "result": 1.03},
      {"measurement": "normalized growth", "setting": "locus YDL035C, strain GPR1, active compounds read low", "result": 1.01},
      {"measurement": "normalized growth", "setting": "locus YDL040C, strain nat1, active compounds read low", "result": 1.01},
      {"measurement": "normalized growth", "setting": "locus YDL074C, strain BRE1, active compounds read low", "result": 1.01},
      {"measurement": "normalized growth", "setting": "locus YDL101C, strain DUN1, active compounds read low", "result": 0.997},
      {"measurement": "normalized growth", "setting": "locus YDL134C, strain PPH21, active compounds read low", "result": 1},
      {"measurement": "normalized growth", "setting": "locus YDL185W, strain tfp1, active compounds read low", "result": 1.01},
      {"measurement": "normalized growth", "setting": "locus YDL192W, strain arf1, active compounds read low", "result": 1.01},
      {"measurement": "normalized growth", "setting": "locus YDR001C, strain nth1, active compounds read low", "result": 1.02},
      {"measurement": "normalized growth", "setting": "locus YDR069C, strain doa4, active compounds read low", "result": 1.03},
      {"measurement": "normalized growth", "setting": "locus YDR101C, strain arx1, active compounds read low", "result": 1.01},
      {"measurement": "normalized growth", "setting": "locus YDR137W, strain rgp1, active compounds read low", "result": 1.02},
      {"measurement": "normalized growth", "setting": "locus YDR150W, strain NUM1, active compounds read low", "result": 1.01},
      {"measurement": "normalized growth", "setting": "locus YDR159W, strain sac3, active compounds read low", "result": 1.03},
      {"measurement": "normalized growth", "setting": "locus YDR162C, strain NBP2, active compounds read low", "result": 0.993},
      {"measurement": "normalized growth", "setting": "locus YDR195W, strain ref2", "result": 0.99},
      {"measurement": "normalized growth", "setting": "locus YDR297W, strain sur2, active compounds read low", "result": 1.01},
      {"measurement": "normalized growth", "setting": "locus YDR318W, strain mcm21, active compounds read low", "result": "0.654 (active)"},
      {"measurement": "normalized growth", "setting": "locus YDR334W, strain swr1, active compounds read low", "result": 1.03},
      {"measurement": "normalized growth", "setting": "locus YDR335W, strain msn5, active compounds read low", "result": 1.04},
      {"measurement": "normalized growth", "setting": "locus YDR388W, active compounds read low", "result": 1},
      {"measurement": "normalized growth", "setting": "locus YDR392W, strain spt3, active compounds read low", "result": 0.929},
      {"measurement": "normalized growth", "setting": "locus YDR502C, strain sam2, active compounds read low", "result": 0.974},
      {"measurement": "normalized growth", "setting": "locus YEL003W, strain gim4, active compounds read low", "result": 1.03},
      {"measurement": "normalized growth", "setting": "locus YEL037C, strain rad23, active compounds read low", "result": 1.02},
      {"measurement": "normalized growth", "setting": "locus YEL061C, strain CIN8 (second series), active compounds read low", "result": 1.03},
      {"measurement": "normalized growth", "setting": "locus YEL061C, strain CIN8, active compounds read low", "result": 1.01},
      {"measurement": "normalized growth", "setting": "locus YER015W, strain faa2, active compounds read low", "result": 1.01},
      {"measurement": "normalized growth", "setting": "locus YER016W, strain bim1, active compounds read low", "result": 1.03},
      {"measurement": "normalized growth", "setting": "locus YER110C, active compounds read low", "result": 1.02},
      {"measurement": "normalized growth", "setting": "locus YER111C, strain swi4, active compounds read low", "result": 1.02},
      {"measurement": "normalized growth", "setting": "locus YER155C, strain BEM2 (second series), active compounds read low", "result": 1.05},
      {"measurement": "normalized growth", "setting": "locus YER155C, strain BEM2, active compounds read low", "result": 1.01},
      {"measurement": "normalized growth", "setting": "locus YER167W, strain BCK2, active compounds read low", "result": 1.01},
      {"measurement": "normalized growth", "setting": "locus YFR010W, strain ubp6, active compounds read low", "result": 1.02},
      {"measurement": "normalized growth", "setting": "locus YGL078C, strain dbp3, active compounds read low", "result": 0.983},
      {"measurement": "normalized growth", "setting": "locus YGL086W, strain mad1, active compounds read low", "result": "0.901 (active)"},
      {"measurement": "normalized growth", "setting": "locus YGL167C, strain pmr1, active compounds read low", "result": 1.02},
      {"measurement": "normalized growth", "setting": "locus YGL173C, strain kem1, active compounds read low", "result": 1.03},
      {"measurement": "normalized growth", "setting": "locus YGL227W, strain vid30, active compounds read low", "result": 1.02},
      {"measurement": "normalized growth", "setting": "locus YGL240W, strain doc1, active compounds read low", "result": 1.03},
      {"measurement": "normalized growth", "setting": "locus YGL248W, strain PDE1, active compounds read low", "result": 0.998},
      {"measurement": "normalized growth", "setting": "locus YGL253W, strain hxk2, active compounds read low", "result": 1.02},
      {"measurement": "normalized growth", "setting": "locus YGR078C, strain PAC10, active compounds read low", "result": 1},
      {"measurement": "normalized growth", "setting": "locus YGR135W, strain pre9, active compounds read low", "result": "0.838 (active)"},
      {"measurement": "normalized growth", "setting": "locus YGR229C, strain SMI1, active compounds read low", "result": 1.01},
      {"measurement": "normalized growth", "setting": "locus YGR252W, strain gcn5, active compounds read low", "result": "0.732 (active)"},
      {"measurement": "normalized growth", "setting": "locus YHR013C, strain ard1, active compounds read low", "result": 1.01},
      {"measurement": "normalized growth", "setting": "locus YHR027C, strain rpn1, active compounds read low", "result": 1.01},
      {"measurement": "normalized growth", "setting": "locus YHR030C, strain SLT2, active compounds read low", "result": 1.01},
      {"measurement": "normalized growth", "setting": "locus YHR079C, strain IRE1 (second series), active compounds read low", "result": 0.999},
      {"measurement": "normalized growth", "setting": "locus YHR094C, strain hxt1, active compounds read low", "result": 1.01},
      {"measurement": "normalized growth", "setting": "locus YHR129C, strain ARP1, active compounds read low", "result": 1},
      {"measurement": "normalized growth", "setting": "locus YHR142W, strain chs7, active compounds read low", "result": 1},
      {"measurement": "normalized growth", "setting": "locus YHR200W, strain rpn10, active compounds read low", "result": 1},
      {"measurement": "normalized growth", "setting": "locus YIL066C, strain RNR3, active compounds read low", "result": 1.02},
      {"measurement": "normalized growth", "setting": "locus YIL073C, strain SPO22, active compounds read low", "result": 1.07},
      {"measurement": "normalized growth", "setting": "locus YIL125W, strain kgd1, active compounds read low", "result": 1},
      {"measurement": "normalized growth", "setting": "locus YIR030C, strain dcg1, active compounds read low", "result": 1.01},
      {"measurement": "normalized growth", "setting": "locus YJL092W, strain hpr5, active compounds read low", "result": 1.03},
      {"measurement": "normalized growth", "setting": "locus YJL095W, strain BCK1 (second series), active compounds read low", "result": 1.02},
      {"measurement": "normalized growth", "setting": "locus YJL095W, strain BCK1, active compounds read low", "result": 0.995},
      {"measurement": "normalized growth", "setting": "locus YJL115W, strain asf1, active compounds read low", "result": 1.03},
      {"measurement": "normalized growth", "setting": "locus YJL129C, strain trk1, active compounds read low", "result": 1.02},
      {"measurement": "normalized growth", "setting": "locus YJL134W, strain LCB3, active compounds read low", "result": 1.01},
      {"measurement": "normalized growth", "setting": "locus YJL154C, strain vps35, active compounds read low", "result": 1.02},
      {"measurement": "normalized growth", "setting": "locus YJL164C, strain tpk1, active compounds read low", "result": 1.01},
      {"measurement": "normalized growth", "setting": "locus YJL166W, strain qcr8, active compounds read low", "result": 1.02},
      {"measurement": "normalized growth", "setting": "locus YJL168C, strain set2, active compounds read low", "result": 1.01},
      {"measurement": "normalized growth", "setting": "locus YJL187C, strain SWE1 (second series), active compounds read low", "result": 1.01},
      {"measurement": "normalized growth", "setting": "locus YJL187C, strain SWE1, active compounds read low", "result": 1.02}
    ]}
  ]
}
